Our source for the inhibition values is ChEMBL document CHEMBL1961873, “Compounds: GSK PKIS; Assays: Nanosyn kinase panel” (2012).

Assay [1] concerns the target Death-associated protein kinase 1 (Homo sapiens) (UniProt P53355). To be noted: at 1 µM.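 Also: each value is a mean inhibition figure.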
Assay [2] has as its target T1, Serine/threonine-protein kinase DCLK2 (Homo sapiens) (UniProt Q8N568).
T1 sequence (whole entry): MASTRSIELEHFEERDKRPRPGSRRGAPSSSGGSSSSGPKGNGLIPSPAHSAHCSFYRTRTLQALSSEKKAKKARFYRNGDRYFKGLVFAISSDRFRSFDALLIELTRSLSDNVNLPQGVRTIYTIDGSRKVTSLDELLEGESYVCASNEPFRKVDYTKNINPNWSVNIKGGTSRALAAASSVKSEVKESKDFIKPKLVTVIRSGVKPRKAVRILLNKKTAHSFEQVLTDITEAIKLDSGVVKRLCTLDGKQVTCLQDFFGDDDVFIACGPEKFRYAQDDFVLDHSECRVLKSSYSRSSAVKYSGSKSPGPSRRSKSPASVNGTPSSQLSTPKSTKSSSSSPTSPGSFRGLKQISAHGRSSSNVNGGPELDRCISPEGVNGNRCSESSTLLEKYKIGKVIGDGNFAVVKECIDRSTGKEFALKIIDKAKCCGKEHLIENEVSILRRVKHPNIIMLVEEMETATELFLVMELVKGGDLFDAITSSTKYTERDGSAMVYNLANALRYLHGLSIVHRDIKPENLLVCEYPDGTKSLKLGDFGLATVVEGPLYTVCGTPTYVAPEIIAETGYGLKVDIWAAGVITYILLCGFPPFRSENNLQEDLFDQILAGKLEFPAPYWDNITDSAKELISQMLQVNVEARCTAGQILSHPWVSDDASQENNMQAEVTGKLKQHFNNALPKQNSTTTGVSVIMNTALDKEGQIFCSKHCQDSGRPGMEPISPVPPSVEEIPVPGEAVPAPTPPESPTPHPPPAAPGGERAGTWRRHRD
To be noted: at 0.1 µM.

Assay [3] concerns the target T1, Serine/threonine-protein kinase DCLK2 (Homo sapiens). To be noted: at 1 µM.
Assay [4] has as its target MAP kinase-activated protein kinase 2 (Homo sapiens) (UniProt P49137). To be noted: at 0.1 µM.
The target is the same in assay [5]. To be noted: at 1 µM.
For assay [6], the target named is MAP kinase-activated protein kinase 3 (Homo sapiens) (UniProt Q16644). To be noted: at 0.1 µM.
MAP kinase-activated protein kinase 3 (Homo sapiens), sequence (Q16644 whole entry, looked up): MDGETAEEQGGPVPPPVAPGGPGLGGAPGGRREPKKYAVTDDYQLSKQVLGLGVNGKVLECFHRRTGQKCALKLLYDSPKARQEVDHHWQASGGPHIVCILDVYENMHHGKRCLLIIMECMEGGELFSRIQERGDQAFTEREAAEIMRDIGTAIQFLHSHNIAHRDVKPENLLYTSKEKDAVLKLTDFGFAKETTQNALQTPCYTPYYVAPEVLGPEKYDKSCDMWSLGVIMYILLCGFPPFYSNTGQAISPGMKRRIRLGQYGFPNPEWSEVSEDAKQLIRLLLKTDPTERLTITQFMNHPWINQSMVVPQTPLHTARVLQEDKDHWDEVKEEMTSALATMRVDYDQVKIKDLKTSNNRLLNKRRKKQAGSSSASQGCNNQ
Assay [7] shares this target. To be noted: at 1 µM.
Assay [8] addresses Serine/threonine-protein kinase MARK1 (Homo sapiens) (UniProt Q9P0L2). To be noted: at 0.1 µM.
For assay [9] the target is unchanged. To be noted: at 1 µM.
In assay [10] the target is MAP/microtubule affinity-regulating kinase 3 (Homo sapiens) (UniProt P27448). To be noted: at 0.1 µM.
The target is the same in assay [11]. To be noted: at 1 µM.
For assay [12], the target named is T2, MAP/microtubule affinity-regulating kinase 4 (Homo sapiens) (UniProt Q96L34).
T2 sequence (whole entry): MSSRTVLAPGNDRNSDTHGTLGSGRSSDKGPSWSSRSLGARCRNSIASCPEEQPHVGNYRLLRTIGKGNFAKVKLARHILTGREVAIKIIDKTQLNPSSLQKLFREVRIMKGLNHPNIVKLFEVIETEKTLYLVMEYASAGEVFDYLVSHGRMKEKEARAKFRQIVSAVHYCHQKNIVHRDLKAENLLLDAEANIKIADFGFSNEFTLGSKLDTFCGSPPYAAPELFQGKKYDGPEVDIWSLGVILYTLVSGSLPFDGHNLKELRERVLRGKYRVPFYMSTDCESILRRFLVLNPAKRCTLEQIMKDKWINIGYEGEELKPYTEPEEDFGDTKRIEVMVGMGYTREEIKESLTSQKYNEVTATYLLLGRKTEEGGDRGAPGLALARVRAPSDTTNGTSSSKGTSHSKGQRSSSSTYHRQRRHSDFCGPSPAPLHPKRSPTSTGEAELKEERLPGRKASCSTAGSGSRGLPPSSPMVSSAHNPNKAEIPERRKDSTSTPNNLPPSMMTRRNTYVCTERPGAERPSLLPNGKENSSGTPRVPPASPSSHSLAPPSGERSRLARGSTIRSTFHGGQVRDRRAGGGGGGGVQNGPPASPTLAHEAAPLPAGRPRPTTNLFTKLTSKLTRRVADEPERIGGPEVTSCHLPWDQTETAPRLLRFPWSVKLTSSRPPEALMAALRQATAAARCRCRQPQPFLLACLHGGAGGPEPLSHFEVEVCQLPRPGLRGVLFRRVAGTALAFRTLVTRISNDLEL
To be noted: at 0.1 µM.

Assay [13] addresses T2, MAP/microtubule affinity-regulating kinase 4 (Homo sapiens). To be noted: at 1 µM.
Assay [14] concerns the target Maternal embryonic leucine zipper kinase (Homo sapiens) (UniProt Q14680). To be noted: at 0.1 µM.
The target is the same in assay [15]. To be noted: at 1 µM.
The target in assay [16] is MAP kinase-interacting serine/threonine-protein kinase 1 (Homo sapiens) (UniProt Q9BUB5). To be noted: at 0.1 µM.
MAP kinase-interacting serine/threonine-protein kinase 1 (Homo sapiens), sequence (Q9BUB5 whole entry, looked up): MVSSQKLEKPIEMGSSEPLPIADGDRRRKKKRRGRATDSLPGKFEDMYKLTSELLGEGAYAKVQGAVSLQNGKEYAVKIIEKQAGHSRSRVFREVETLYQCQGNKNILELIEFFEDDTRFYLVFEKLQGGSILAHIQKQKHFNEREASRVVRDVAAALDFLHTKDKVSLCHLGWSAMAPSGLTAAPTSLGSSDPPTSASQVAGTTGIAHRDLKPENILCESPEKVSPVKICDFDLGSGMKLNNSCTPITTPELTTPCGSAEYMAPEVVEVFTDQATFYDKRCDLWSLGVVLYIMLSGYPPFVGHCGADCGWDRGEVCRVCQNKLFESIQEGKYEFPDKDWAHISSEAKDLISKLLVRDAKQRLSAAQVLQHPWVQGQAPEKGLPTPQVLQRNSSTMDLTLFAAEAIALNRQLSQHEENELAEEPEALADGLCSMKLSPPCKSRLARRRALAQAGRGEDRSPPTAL
Assay [17] has the same target. To be noted: at 1 µM.
The target in assay [18] is MAP kinase-interacting serine/threonine-protein kinase 2 (Homo sapiens) (UniProt Q9HBH9). To be noted: at 0.1 µM.
MAP kinase-interacting serine/threonine-protein kinase 2 (Homo sapiens), sequence (Q9HBH9 whole entry, looked up): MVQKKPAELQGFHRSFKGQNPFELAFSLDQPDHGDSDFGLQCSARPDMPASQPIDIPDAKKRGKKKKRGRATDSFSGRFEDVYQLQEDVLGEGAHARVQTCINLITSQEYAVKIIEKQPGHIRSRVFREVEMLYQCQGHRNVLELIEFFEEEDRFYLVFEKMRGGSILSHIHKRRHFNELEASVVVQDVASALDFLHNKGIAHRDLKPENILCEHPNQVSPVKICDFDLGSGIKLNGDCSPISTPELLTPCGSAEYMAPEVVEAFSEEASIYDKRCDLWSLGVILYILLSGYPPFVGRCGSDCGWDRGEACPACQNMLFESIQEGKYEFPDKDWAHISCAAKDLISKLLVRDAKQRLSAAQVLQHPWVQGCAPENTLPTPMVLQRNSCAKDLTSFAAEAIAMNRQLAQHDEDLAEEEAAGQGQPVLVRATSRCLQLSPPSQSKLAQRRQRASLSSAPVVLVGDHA
Assay [19] has the same target. To be noted: at 1 µM.
Assay [20] addresses Serine/threonine-protein kinase MARK2 (Homo sapiens) (UniProt Q7KZI7). To be noted: at 0.1 µM.

Death-associated protein kinase 1 (Homo sapiens), sequence (P53355 whole entry, looked up): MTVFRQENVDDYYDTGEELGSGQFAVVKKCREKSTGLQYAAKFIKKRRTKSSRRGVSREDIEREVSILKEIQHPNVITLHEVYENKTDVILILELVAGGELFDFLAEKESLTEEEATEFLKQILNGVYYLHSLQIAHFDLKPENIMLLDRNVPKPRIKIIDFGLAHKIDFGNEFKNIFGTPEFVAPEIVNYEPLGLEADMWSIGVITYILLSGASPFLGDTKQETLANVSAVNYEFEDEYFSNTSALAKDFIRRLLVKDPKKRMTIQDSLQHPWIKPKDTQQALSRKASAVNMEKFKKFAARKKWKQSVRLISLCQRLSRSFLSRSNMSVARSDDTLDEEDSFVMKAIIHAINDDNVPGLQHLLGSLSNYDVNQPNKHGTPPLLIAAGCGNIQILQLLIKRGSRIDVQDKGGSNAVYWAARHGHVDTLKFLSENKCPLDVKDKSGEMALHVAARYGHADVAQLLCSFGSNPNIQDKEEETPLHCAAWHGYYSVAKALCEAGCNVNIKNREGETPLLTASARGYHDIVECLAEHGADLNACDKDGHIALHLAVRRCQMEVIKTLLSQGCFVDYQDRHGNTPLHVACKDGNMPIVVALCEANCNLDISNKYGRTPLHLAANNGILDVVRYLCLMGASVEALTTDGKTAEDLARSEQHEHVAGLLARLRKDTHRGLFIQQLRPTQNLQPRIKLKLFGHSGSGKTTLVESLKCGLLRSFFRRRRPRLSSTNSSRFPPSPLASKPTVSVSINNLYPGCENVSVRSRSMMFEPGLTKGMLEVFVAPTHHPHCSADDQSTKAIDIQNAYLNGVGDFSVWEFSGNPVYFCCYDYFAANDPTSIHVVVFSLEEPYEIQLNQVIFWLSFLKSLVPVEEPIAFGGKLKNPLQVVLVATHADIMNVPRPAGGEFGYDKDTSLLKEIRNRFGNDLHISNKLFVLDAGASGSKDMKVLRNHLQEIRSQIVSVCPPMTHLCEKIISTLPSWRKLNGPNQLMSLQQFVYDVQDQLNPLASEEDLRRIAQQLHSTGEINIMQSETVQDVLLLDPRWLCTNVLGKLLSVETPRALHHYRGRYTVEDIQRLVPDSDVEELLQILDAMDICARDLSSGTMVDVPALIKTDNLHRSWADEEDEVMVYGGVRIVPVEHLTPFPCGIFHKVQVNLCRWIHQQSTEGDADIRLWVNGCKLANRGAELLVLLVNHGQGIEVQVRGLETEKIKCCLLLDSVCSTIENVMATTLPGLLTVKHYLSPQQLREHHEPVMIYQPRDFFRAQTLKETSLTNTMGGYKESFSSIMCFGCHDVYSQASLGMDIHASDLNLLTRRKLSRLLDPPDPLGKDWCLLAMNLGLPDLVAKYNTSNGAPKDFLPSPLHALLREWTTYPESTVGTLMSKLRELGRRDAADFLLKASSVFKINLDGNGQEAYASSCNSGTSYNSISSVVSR
Maternal embryonic leucine zipper kinase (Homo sapiens), sequence (Q14680 whole entry, looked up): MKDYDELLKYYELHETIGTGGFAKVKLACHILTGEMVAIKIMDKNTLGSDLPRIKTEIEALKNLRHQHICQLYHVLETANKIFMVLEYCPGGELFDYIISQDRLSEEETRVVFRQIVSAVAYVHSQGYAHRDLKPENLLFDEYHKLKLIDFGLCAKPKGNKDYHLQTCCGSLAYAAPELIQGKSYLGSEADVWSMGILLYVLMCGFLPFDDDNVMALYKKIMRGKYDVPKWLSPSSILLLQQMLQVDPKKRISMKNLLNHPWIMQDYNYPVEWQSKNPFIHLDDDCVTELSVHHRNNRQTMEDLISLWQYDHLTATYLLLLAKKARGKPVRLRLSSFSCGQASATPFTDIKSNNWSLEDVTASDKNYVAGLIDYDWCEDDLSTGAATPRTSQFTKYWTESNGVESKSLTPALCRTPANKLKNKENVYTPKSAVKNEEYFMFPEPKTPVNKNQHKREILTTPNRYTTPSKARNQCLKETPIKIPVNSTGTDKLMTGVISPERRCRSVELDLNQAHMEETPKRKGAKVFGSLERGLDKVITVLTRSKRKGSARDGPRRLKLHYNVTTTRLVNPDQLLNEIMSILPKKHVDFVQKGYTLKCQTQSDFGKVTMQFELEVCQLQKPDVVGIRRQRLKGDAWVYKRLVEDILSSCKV
MAP kinase-activated protein kinase 2 (Homo sapiens), sequence (P49137 whole entry, looked up): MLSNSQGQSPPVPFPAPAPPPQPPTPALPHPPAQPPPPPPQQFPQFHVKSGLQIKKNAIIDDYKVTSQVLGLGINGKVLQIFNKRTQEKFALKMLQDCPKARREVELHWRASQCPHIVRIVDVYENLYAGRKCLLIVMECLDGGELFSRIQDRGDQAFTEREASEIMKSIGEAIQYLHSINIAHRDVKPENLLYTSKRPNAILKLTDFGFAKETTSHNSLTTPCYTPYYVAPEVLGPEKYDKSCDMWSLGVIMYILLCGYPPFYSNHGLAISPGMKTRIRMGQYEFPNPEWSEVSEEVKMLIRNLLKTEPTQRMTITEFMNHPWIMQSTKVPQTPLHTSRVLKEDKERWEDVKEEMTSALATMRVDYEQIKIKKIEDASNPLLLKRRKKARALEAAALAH
Serine/threonine-protein kinase MARK2 (Homo sapiens), sequence (Q7KZI7 whole entry): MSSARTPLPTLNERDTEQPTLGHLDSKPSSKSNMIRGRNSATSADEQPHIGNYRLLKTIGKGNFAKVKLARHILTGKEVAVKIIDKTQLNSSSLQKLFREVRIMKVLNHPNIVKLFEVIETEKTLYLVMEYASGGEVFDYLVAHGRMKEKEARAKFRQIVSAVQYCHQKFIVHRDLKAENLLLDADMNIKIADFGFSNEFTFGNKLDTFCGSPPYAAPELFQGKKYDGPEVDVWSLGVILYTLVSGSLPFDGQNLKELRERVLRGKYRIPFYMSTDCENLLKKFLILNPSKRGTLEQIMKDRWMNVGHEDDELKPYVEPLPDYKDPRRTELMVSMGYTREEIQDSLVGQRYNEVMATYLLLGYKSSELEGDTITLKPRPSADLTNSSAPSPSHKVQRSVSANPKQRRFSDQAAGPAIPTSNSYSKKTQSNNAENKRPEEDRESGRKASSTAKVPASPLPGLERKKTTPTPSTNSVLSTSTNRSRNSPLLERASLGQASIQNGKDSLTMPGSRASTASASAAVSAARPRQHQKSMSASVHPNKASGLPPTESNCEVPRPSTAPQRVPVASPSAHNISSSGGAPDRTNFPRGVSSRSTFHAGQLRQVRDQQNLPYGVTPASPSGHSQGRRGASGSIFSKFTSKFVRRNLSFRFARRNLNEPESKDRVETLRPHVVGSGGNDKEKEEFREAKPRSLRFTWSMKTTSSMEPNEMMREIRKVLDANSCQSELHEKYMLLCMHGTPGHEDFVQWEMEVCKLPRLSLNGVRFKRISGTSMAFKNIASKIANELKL

Take `Fc1ccc(-c2ncn(C3CCNCC3)c2-c2ccnc(Oc3ccc(F)c(F)c3)n2)cc1`: the inhibition – broadly, the relative decrease from the control value, in per cent – in assay [1] is 2.08%; in assay [2], -3.27%; in assay [3] it was -1.37%; in assay [4] it was 1.11%; in [5] it was 0.66%; in assay [6], 18.5%. The inhibition in [7] turned out to be 31.3%; in assay [8], 2.93%; in assay [9] it was 4.99%; in [10], 3.47%; in assay [11], 12.2%; in assay [12], 3.57%. Besides, the inhibition was determined as 4.5% in [13]; 7.73% in assay [14]; 7.03% in assay [15]; 2.05% in [16]; 3.06% in assay [17]; 1.28% in assay [18]. Also, the inhibition was 1.04% in assay [19] and -0.25% in [20].

As for `O=C(Nc1n[nH]c2nc(-c3ccc(O)cc3)c(Br)cc12)C1CC1`, the inhibition stood at 3.27% in assay [1]; 0.9% in assay [2]; 3.55% in [3]; 2.43% in [4]; 2.69% in assay [5]; 4.49% in assay [6]. Moreover, the inhibition in assay [7] turned out to be 5.6%; in assay [8], 3.94%; in assay [9], 9.58%; in assay [10] it was 3.96%; in [11], 8.75%; in assay [12], 3.64%. For the same compound, the inhibition in assay [13] was 4.75%; in [14] it was 6.28%; in assay [15], 13.1%; in assay [16] it was 37.8%; in assay [17], 76.1%; in assay [18], 5.42%. Moreover, the inhibition in [19] was 35.1%; in [20] it was -0.95%.

On to `COc1ccc2cc(-c3c(-c4ccncc4)nc(-c4ccc(S(C)(=O)=O)cc4C)n3C)ccc2c1`, for which the inhibition in assay [1] was -3.68%; in [2], 0.26%; in assay [3], -1.72%; in assay [4], -0.32%; in assay [5] it was -1.32%; in assay [6], -1.15%. The inhibition stood at 1.63% in assay [7]; 3.38% in assay [8]; 4.84% in assay [9]; 1.58% in [10]; 2.48% in [11]; 2.52% in assay [12]. Besides, the inhibition was determined as 1.32% in assay [13]; 6.13% in assay [14]; 9.41% in assay [15]; 2.6% in [16]; 6.69% in assay [17]; 1.75% in [18]. Besides, the inhibition is 3.34% in [19] and 0.73% in assay [20].

With `COc1cc(Nc2ncc3c(C)nc(-c4cccc(C(F)(F)F)c4)n3n2)cc(OC)c1OC`, the inhibition in assay [1] is 1.2%; in assay [2] it was 0.76%; in [3] it was -1.04%; in [4], 1.86%; in assay [5], 2.09%; in [6] it was 4.68%. Further, the inhibition worked out at 5.16% in [7]; 2.7% in assay [8]; 15.5% in assay [9]; 1.84% in assay [10]; 7.63% in assay [11]; 1.28% in assay [12]. The inhibition stood at 7.81% in assay [13]; 13.1% in [14]; 63.1% in [15]; 3.56% in assay [16]; 7.34% in assay [17]; 2.94% in [18]. Moreover, the results for the inhibition in [19] and in [20] were 6% and 0.26%, respectively.

Regarding `CCS(=O)(=O)c1ccc(OC)c(Nc2ncc(-c3ccccc3Cl)o2)c1`, the inhibition in assay [1] is 4.97%; in assay [2] it was -0.26%; in [3] it was 5.11%; in [4], 0.24%; in assay [5] it was -0.21%; in assay [6], 2.9%. Also, the inhibition in [7] was 3.29%; in assay [8], 0.31%; in assay [9], 0.38%; in assay [10], 1.45%; in assay [11], -1.14%; in [12] it was -1.13%. For the same compound, the inhibition is 0.41% in assay [13]; -0.46% in [14]; 3.44% in [15]; 1.1% in assay [16]; 5.2% in assay [17]; 0.17% in assay [18]. Further, the inhibition in assay [19] worked out at 7.7%; in assay [20], 1.4%.

Regarding `Cc1ccc(NC(=O)c2ccoc2)cc1-c1ccc(C(=O)NCC2CC2)cc1`, the inhibition in assay [1] is 4.7%; in [2] it was -0.46%; in assay [3], -0.45%; in assay [4], 0.09%; in assay [5] it was -0.32%; in [6], 20%. In addition, the inhibition amounted to 30.9% in assay [7]; 0.5% in assay [8]; 1.39% in [9]; 1.61% in assay [10]; 1.79% in [11]; 0.31% in assay [12]. Also, the inhibition in assay [13] was 0.19%; in assay [14], 3.06%; in [15] it was -0.33%; in [16] it was 3.06%; in [17] it was 4.75%; in [18], -0.05%. Moreover, the results for the inhibition in assay [19] and in assay [20] were 2.22% and -0.93%, respectively.
